From PubChem BioAssay AID720540 (National Center for Advancing Translational Sciences (NCATS), 2013)
Hit rate of the full screen: of about 1,300 compounds, about 460 (35%) were called active. Roughly 39% stayed inconclusive and do not appear here. This is one part of the list. Unmarked numbers belong to inactive results. The call rests on the fitted dose curve; in most records, active means well fitted inhibition curve with a large enough effect; inconclusive means small, poorly fitted or top-dose-only effect; inactive means flat fitted curve, though single readings scatter.
Further: nearly all actives have a fitted effect of over 65% in size.
Potency means the concentration at half of the fitted maximal effect.
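Wherever activity change, negative = inhibition is given: 0% = DMSO wells and -100% = EGTA control giving full inhibition.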

What follows are compounds tested against Protein phosphatase EYA2 (Homo sapiens) (UniProt O00167) (assay: qHTS for Inhibitors of the Phosphatase Activity of Eya2: Confirmatory Assay for Cherry-picked Compounds). Conditions: purified EYA2 phosphatase activity, qHTS confirmation; series mostly up to 46.1 µM; activity change, negative = inhibition: at the top concentration.
Protein phosphatase EYA2 (Homo sapiens), sequence (O00167 whole entry, looked up): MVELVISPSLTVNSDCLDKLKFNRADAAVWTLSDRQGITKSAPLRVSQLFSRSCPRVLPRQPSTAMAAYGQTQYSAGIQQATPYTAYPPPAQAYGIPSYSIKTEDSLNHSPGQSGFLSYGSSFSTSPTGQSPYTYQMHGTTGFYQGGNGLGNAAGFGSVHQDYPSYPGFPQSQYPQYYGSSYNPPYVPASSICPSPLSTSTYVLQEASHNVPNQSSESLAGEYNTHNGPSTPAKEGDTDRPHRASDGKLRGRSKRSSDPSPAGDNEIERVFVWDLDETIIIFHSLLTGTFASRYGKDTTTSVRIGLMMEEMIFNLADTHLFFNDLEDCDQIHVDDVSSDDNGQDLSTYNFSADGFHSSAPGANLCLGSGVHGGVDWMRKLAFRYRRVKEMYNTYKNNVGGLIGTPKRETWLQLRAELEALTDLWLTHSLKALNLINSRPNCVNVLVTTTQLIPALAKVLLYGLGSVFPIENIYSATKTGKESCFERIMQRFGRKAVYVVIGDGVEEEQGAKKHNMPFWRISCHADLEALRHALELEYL
Summary of the method: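 Eya2 (0.2 uM working solution) preincubated 10 min at room temperature with compound in pH 7.5 HEPES buffer with MgCl2, BSA, DTT. OMFP added (50 uM working solution), 10 min more; fluorescence 485/525 nm, normalized to EGTA and DMSO.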
With `COc1ccc(CCNc2nc(-c3ccccn3)cs2)cc1OC` the Potency was 7.57 µM (active).
With `COC1=C(Nc2ccc(OC)cc2)C(=O)c2ccccc2C1=O` the Potency was 6.01 µM (active).
For `CSc1ccc(CNc2ncc(-c3cccc([N+](=O)[O-])c3)n2C)cc1`, the Potency was 19 µM (active).
For `Cn1c(=O)n(CCO)c(=O)c2c1nc(Br)n2Cc1ccccc1`, the “activity change, negative = inhibition” value was -3.69%.
In the case of `Cc1cc(C(=O)O)ccc1-n1c(C)cc(C=C2C(=O)c3ccccc3C2=O)c1C`, the “activity change, negative = inhibition” value is reported as -8.67%.
With `Cc1ccc(Nc2c(-c3ccccn3)nc3ccc(C)cn23)cc1` the Potency was 4.26 µM (active).
In the case of `Nc1nc2cc3ccccc3cc2[nH]c1=O`, the “activity change, negative = inhibition” value is reported as -10.3%.
For `O=S(=O)(NCCSCc1ccc(Cl)c(Cl)c1)c1ccc2c(c1)OCCO2`, the “activity change, negative = inhibition” value was -18.2%.
With `Cc1ccc(NC(=O)c2cc(=O)c3ccccc3o2)cc1S(=O)(=O)N1CCCCC1` the Potency was 12 µM (active).
With `O=c1c2ccccc2nnn1CSc1nnc(C2COc3ccccc3O2)n1-c1ccccc1` (stereo not drawn) the “activity change, negative = inhibition” value was -29.4%.
`COc1cc(/C=C2\C(C)=C(C#N)c3nc(N)c(C#N)c(C)c32)ccc1OCC(=O)O` was tested, and the Potency was 16.9 µM (active).
For `O=C(Oc1ccc(C(=S)N2CCOCC2)cc1)c1ccccc1`, the Potency was 16.9 µM (active).
`CCOc1cc(/C=C2/NC(=O)NC2=O)cc(Br)c1OCc1ccc(C(=O)O)cc1` was tested, and the Potency was 21.3 µM (active).
For `O=c1oc(-c2ccco2)nc2ccccc12`, the Potency was 19 µM (active).
For `Cn1c(=O)c2cc(S(=O)(=O)Nc3cccc(F)c3)ccc2n(C)c1=O`, the “activity change, negative = inhibition” value was -21.5%.
`CC(=O)Nc1ccc(NC(=O)COc2ncnc3ccccc23)cc1` was tested, and the “activity change, negative = inhibition” value was -5.31%.
For `COc1ccc(CCn2c(=N)c(C(=O)NCc3ccco3)cc3c(=O)n4ccccc4nc32)cc1OC`, the Potency was 15.1 µM (active).
With `CCCCC(=O)NC(c1cccc([N+](=O)[O-])c1)c1ccc2cccnc2c1O` (stereo not drawn) the Potency was 4.26 µM (active).
In the case of `COCCNC(=O)c1cccc(OC2CCN(Cc3ccc(F)cc3OC)CC2)c1`, the “activity change, negative = inhibition” value is reported as -8.43%.
For `Nc1nc2c(c(=O)[nH]1)C(c1cccc3ccccc13)C1=C(N2)c2ccccc2C1=O` (stereo not drawn), the Potency was 7.57 µM (active).
`Cc1ccc(-c2csc(NC(=O)c3ccccc3F)c2C(=O)O)cc1` was tested, and the Potency was 7.57 µM (active).
With `Cc1cc(NS(=O)(=O)c2ccc(NC(=O)c3cnc(Cl)c(Cl)c3)cc2)nc(C)n1` the Potency was 2.39 µM (active).
With `O=C(O)c1ccc(CSc2nc3ccccc3c(=O)n2-c2ccccc2)cc1` the “activity change, negative = inhibition” value was -26.9%.
In the case of `Cc1c(C(=O)O)cccc1-c1ccc(/C=C2\SC(=O)NC2=O)o1`, the “activity change, negative = inhibition” value is reported as -17.9%.
In the case of `CN(C)c1ccc(C(=C2C=CC(=[N+](C)C)C=C2)c2c(O)c(S(=O)(=O)[O-])cc3cc(S(=O)(=O)O)ccc23)cc1`, the Potency is reported as 7.57 µM (active).
`CCOC(=O)c1c(C)oc2c1c(C=NCc1ccccn1)c(O)c1ccccc12` was tested, and the Potency was 15.1 µM (active).
With `COc1ccc(CC(CC(=O)O)C(=O)Nc2ccc(Cl)c(Cl)c2)cc1` (stereo not drawn) the “activity change, negative = inhibition” value was 6.93%.
In the case of `CCOc1cccc(CN2CCC(CCC(=O)NC3CC3)CC2)c1O`, the “activity change, negative = inhibition” value is reported as -6.6%.
With `COc1cccc(/C=N/N2C(=O)CSC2=S)c1O` the Potency was 0.478 µM (active).
In the case of `Cc1c(CCO)c(=O)n(-c2ccccc2)n1S(=O)(=O)c1c(Cl)cc(Cl)cc1Cl`, the Potency is reported as 3.01 µM (active).
With `CCn1c(C)cc(/C=C2/SC(=O)N(C(C)C(=O)OC)C2=O)c1C` (stereo not drawn) the “activity change, negative = inhibition” value was -22.8%.
`CNc1c(Br)cc(C(O)C2=CCc3ccccc32)cc1Br` (stereo not drawn) was tested, and the “activity change, negative = inhibition” value was -3.84%.
`NCC(=O)Nc1ccc(Cl)cc1C(=O)c1ccc[nH]1` was tested, and the “activity change, negative = inhibition” value was -11.7%.
`COc1cccc(NC(=O)c2ccc3c(c2)CCN3S(C)(=O)=O)c1` was tested, and the “activity change, negative = inhibition” value was -14.2%.
`O=C(CNC(=O)c1cccs1)OCC(=O)c1ccc(Cl)cc1` was tested, and the “activity change, negative = inhibition” value was -2.28%.
With `CCC(=O)NC(c1ccc(OC)c(OC)c1)c1cc(Cl)c2cccnc2c1O` (stereo not drawn) the Potency was 1.69 µM (active).
With `O=C(CSc1nnc2c(n1)[nH]c1ccccc12)Nc1ccc(S(=O)(=O)Nc2ncccn2)cc1` the Potency was 5.36 µM (active).
`Cc1nnc2sc(SCC(=O)Nc3ccc(Br)cc3)nn2c1=O` was tested, and the Potency was 4.78 µM (active).
With `COc1ccc(-n2c(SCC(=O)Nc3cc(C(=O)O)ccc3C)nc3ccccc3c2=O)cc1Cl` the Potency was 8.49 µM (active).
`COc1ccc(-c2cc(C3CCNCC3)[nH]n2)cc1` was tested, and the “activity change, negative = inhibition” value was -8.52%.
In the case of `COc1ccccc1C(=O)Nc1c[nH]c(=O)[nH]c1=O`, the “activity change, negative = inhibition” value is reported as -25.1%.
With `Oc1c(Cl)cc(CN2CCOCC2)c2cccnc12` the Potency was 0.478 µM (active).
With `COC(=O)c1ccc(OC(=O)c2cccs2)cc1` the Potency was 10.7 µM (active).
With `CSCc1cc(N(C)c2ccccc2)nc(-c2ccccn2)n1` the Potency was 15.1 µM (active).
With `CCc1cnc2ccccc2c1/C=C/c1ccc(N(C)C)cc1` the Potency was 7.57 µM (active).
`Cc1c(CC(=O)NCC(=O)O)c(=O)oc2cc3occ(-c4ccccc4)c3cc12` was tested, and the Potency was 16.9 µM (active).
With `CCC(=O)NC(c1cccs1)c1cc(Cl)c2cccnc2c1O` (stereo not drawn) the Potency was 1.51 µM (active).
In the case of `O=C(Cn1c(S(=O)(=O)Cc2ccccc2)nc2ccccc21)N1CCCCC1`, the “activity change, negative = inhibition” value is reported as -2.49%.
`O=c1[nH]c(/C=C\c2ccc(O)cc2)nc(O)c1[N+](=O)[O-]` was tested, and the “activity change, negative = inhibition” value was -17%.
With `O=C(CSc1nnc2c3ccccc3c3ccccc3c2n1)Nc1ccccc1F` the Potency was 7.57 µM (active).
In the case of `COc1ccc([C@H]2CC(=O)C=C(c3ccnc4ccc(Cl)cc34)C2)cc1`, the “activity change, negative = inhibition” value is reported as -22.9%.
With `COc1ccc(S(=O)(=O)c2c(O)c3ccc(C(=O)Nc4cccc(F)c4)cc3[nH]c2=O)cc1` the Potency was 0.338 µM (active).
In the case of `CCOc1ccc(C2C3=C(Nc4nc(N)[nH]c(=O)c42)c2ccccc2C3=O)cc1` (stereo not drawn), the Potency is reported as 2.69 µM (active).
`Cc1c(NC(=O)c2ccco2)cccc1C(=O)NN1C(=O)c2ccccc2C1=O` was tested, and the “activity change, negative = inhibition” value was -17.1%.
`O=C(CN1C(=O)c2ccccc2C1=O)Nc1nc(-c2cccc([N+](=O)[O-])c2)cs1` was tested, and the “activity change, negative = inhibition” value was -5.34%.
With `CCN(CC)C(=O)CC(c1ccc(OC)cc1)c1c(OC)cc(OC)c2ccc(=O)oc12` (stereo not drawn) the “activity change, negative = inhibition” value was -8.28%.
`Cc1ccc(OCCSc2nc3ccccc3n2CCC(=O)O)c(C(C)C)c1` was tested, and the “activity change, negative = inhibition” value was -23.1%.
For `COc1ccc(C(=O)Nc2nnc(-c3ccccc3)o2)cc1OC`, the Potency was 19 µM (active).
For `Cc1ccc(/C=C/C(=O)Nc2ccc(N(C)C)cc2)o1`, the Potency was 19 µM (active).
For `O=C(CSc1ccc2c(c1)OCCO2)Nc1ccc2c(c1)OCO2`, the “activity change, negative = inhibition” value was -15.6%.
In the case of `Cn1ccc2c(N3CCCC3)cc3c(c21)C1CCC3C1` (stereo not drawn), the Potency is reported as 21.3 µM (active).
With `Cc1ccc(Nc2nnc(SCC(=O)c3c(N)n(C4CC4)c(=O)[nH]c3=O)s2)cc1C` the “activity change, negative = inhibition” value was -26.1%.
In the case of `CC1(C)CC(=O)C(C2C3=C(CC(C)(C)CC3=O)Oc3c(Br)cc(Br)cc32)=C(O)C1` (stereo not drawn), the Potency is reported as 3.79 µM (active).
In the case of `CCOCCCNC(=O)c1cc2sc(Cl)cc2n1CC`, the “activity change, negative = inhibition” value is reported as -9.06%.
With `Cc1cc(NC(=O)CSc2nnnn2-c2ccccc2C)no1` the “activity change, negative = inhibition” value was -21.9%.
`COc1ccc(CNC(=O)c2sc(=O)n(Cc3cc(Cl)ccc3OC)c2C)cc1` was tested, and the “activity change, negative = inhibition” value was -20.1%.
For `COc1ccc(-c2nc(N)ncc2-c2csc(C)n2)c(O)c1`, the “activity change, negative = inhibition” value was -21.3%.
`Cc1ccccc1NC(=O)C1CCN(C(=O)N2CCOc3ccccc32)CC1` was tested, and the “activity change, negative = inhibition” value was -3.15%.
`Cc1ccc(CN2CCN(/N=C/c3ccc(C)s3)CC2)c(C)c1` was tested, and the Potency was 15.1 µM (active).
In the case of `O=c1cc2ncc(-n3cc([N+](=O)[O-])cn3)cn2[nH]1`, the “activity change, negative = inhibition” value is reported as -10.2%.
With `O=C(Oc1ccc(C(=S)N2CCCCC2)cc1)c1ccccc1F` the Potency was 13.5 µM (active).
With `CCc1nc2ccc(C(=O)NCCOc3ccc(OC)cc3)cn2c1N(CCC(C)C)CCN(C)C` the “activity change, negative = inhibition” value was -16.6%.
In the case of `COc1cc(OC)c(OC)cc1/C=C1\C=Cc2ccccc21`, the Potency is reported as 8.49 µM (active).
In the case of `CCCC(=O)NC(=S)Nc1sc2c(c1C(N)=O)CCC2`, the “activity change, negative = inhibition” value is reported as 0.48%.
In the case of `C#Cc1cccc(NC(=O)CSc2nnc(-c3ccc(C(F)(F)F)cn3)o2)c1`, the Potency is reported as 15.1 µM (active).
For `Cn1cccc1/C=N/N1CCN(Cc2cccc3ccccc23)CC1`, the Potency was 15.1 µM (active).
`CC1C=CCC2C(=O)N(c3ccc(OC(=O)c4ccco4)cc3)C(=O)C12` (stereo not drawn) was tested, and the Potency was 7.57 µM (active).
`O=C(O)c1ccc2c(c1)C(=O)N(c1cccc(-c3nc4ccccc4s3)c1)C2=O` was tested, and the “activity change, negative = inhibition” value was -13.9%.
`CC(=O)Oc1ccc(C(=O)OCC(=O)c2c(N)n(C)c(=O)n(C)c2=O)cc1OC(C)=O` was tested, and the Potency was 4.78 µM (active).
`O=C1c2ccccc2C(=O)c2c(Nc3ccc(CCO)cc3)ccc(O)c21` was tested, and the Potency was 6.01 µM (active).
With `CNc1ccc(C=C2c3ccccc3-c3ccccc32)cc1` the Potency was 12 µM (active).
`COC(=O)c1c(C)[nH]c(C(=O)C(C)OC(=O)C2CC(=O)N(c3ccc(C)cc3)C2)c1C` (stereo not drawn) was tested, and the “activity change, negative = inhibition” value was -26%.
`CCOc1ccc2ccccc2c1C(=O)N[C@@H]1C(=O)N2[C@@H]1SC(C)(C)[C@@H]2C(=O)O` was tested, and the “activity change, negative = inhibition” value was -15.5%.
With `Cc1ccc(C(=O)Oc2ccc(C(=O)COC(=O)c3cnccn3)cc2)cc1` the Potency was 0.478 µM (active).
`O=C(O)C1=NN(c2cc(Cl)c(S(=O)(=O)O)cc2Cl)C(=O)C1` was tested, and the Potency was 8.49 µM (active).
With `CC(=O)Nc1ccc(OC(=O)c2cc3cc(Br)ccc3oc2=O)cc1` the Potency was 7.57 µM (active).
With `O=C(COC(=O)c1cc(=O)[nH]c2ccccc12)Nc1cccc(S(=O)(=O)N2CCOCC2)c1` the “activity change, negative = inhibition” value was -29.9%.
With `COC(=O)c1ccc(NC(=O)c2ccc3c(c2)C(=O)N(Cc2cccnc2)C3=O)cc1` the “activity change, negative = inhibition” value was -19.5%.
`O=C1/C(=C/C=C/c2ccco2)SC(=S)N1NS(=O)(=O)c1ccccc1` was tested, and the Potency was 7.57 µM (active).
For `CC(C)S(=O)(=O)c1cnc(-c2ccccn2)nc1N`, the Potency was 16.9 µM (active).
`COc1ccccc1-n1c(SCC(=O)Nc2cc(C)on2)nc2c(c1=O)SCC2` was tested, and the “activity change, negative = inhibition” value was -20.4%.
In the case of `O=C(NNC(=O)c1cc2cc(Br)ccc2oc1=O)c1ccc(O)cc1`, the “activity change, negative = inhibition” value is reported as -7.2%.
`Cc1ccc(CNC(=O)c2ccc(-n3cccc3)cc2)cc1` was tested, and the “activity change, negative = inhibition” value was -19.7%.
